Reference: PubChem BioAssay AID1159580 (chemical genetic matrix, 2015)
The campaign covered roughly 5,500 compounds. About 2,000 (36%) were called active. Inconclusive results (about 18%) are left out. Rule as the data show it: active = normalized growth mostly below about 0.91 (no sharp cut-off); inconclusive = no clear call, values can overlap the other calls; inactive = mostly above about 0.92. The list shows a part of the results.

Test: chemical genetic growth profiling, strain panel (AID 1159580);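 also: tested at 20 µM; growth read once vehicle control cultures reached saturation at 30 °C; 1 = growth at the plate median or of vehicle wells; lower values mean less growth of the strain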
Conditions: growth OD

Measured: normalized growth

NCc1ccc(S(N)(=O)=O)cc1
inactive: S. cerevisiae deletion strains, locus YKL009W, strain mrt4, hits give low values 0.974 | S. cerevisiae deletion strains, locus YKL068W, hits give low values 0.987 | S. cerevisiae deletion strains, locus YKL085W, strain MDH1 (second series), hits give low values 0.982 | S. cerevisiae deletion strains, locus YKL085W, strain MDH1, hits give low values 0.982 | S. cerevisiae deletion strains, locus YKL160W, strain elf1, hits give low values 1.06 | S. cerevisiae deletion strains, locus YKL190W, strain CNB1, hits give low values 1.01 | S. cerevisiae deletion strains, locus YKR001C, strain vps1, hits give low values 1.02 | S. cerevisiae deletion strains, locus YKR026C, strain gcn3, hits give low values 1.01 | S. cerevisiae deletion strains, locus YKR091W, strain srl3, hits give low values 1 | S. cerevisiae deletion strains, locus YLL001W, strain dnm1, hits give low values 1.05 | S. cerevisiae deletion strains, locus YLL026W, hits give low values 1 | S. cerevisiae deletion strains, locus YLL041C, strain sdh2, hits give low values 0.996 | S. cerevisiae deletion strains, locus YLR027C, strain aat2, hits give low values 1.01 | S. cerevisiae deletion strains, locus YLR039C, strain RIC1, hits give low values 0.986 | S. cerevisiae deletion strains, locus YLR058C, strain SHM2, hits give low values 0.984 | S. cerevisiae deletion strains, locus YLR102C, strain apc9, hits give low values 0.988 | S. cerevisiae deletion strains, locus YLR113W, strain HOG1, hits give low values 1.01 | S. cerevisiae deletion strains, locus YLR221C, strain rsa3, hits give low values 1.05 | S. cerevisiae deletion strains, locus YLR258W, strain gsy2, hits give low values 1.01 | S. cerevisiae deletion strains, locus YLR262C, strain YPT6 (second series), hits give low values 1.04 | S. cerevisiae deletion strains, locus YLR262C, strain YPT6, hits give low values 1.02 | S. cerevisiae deletion strains, locus YLR268W, strain sec22, hits give low values 0.988 | S. cerevisiae deletion strains, locus YLR320W, strain mms22, hits give low values 1.06 | S. cerevisiae deletion strains, locus YLR330W, strain CHS5, hits give low values 0.989 | S. cerevisiae deletion strains, locus YLR342W, strain FKS1 (second series), hits give low values 1 | S. cerevisiae deletion strains, locus YLR342W, strain FKS1, hits give low values 1.01 | S. cerevisiae deletion strains, locus YLR357W, strain rsc2, hits give low values 1.01 | S. cerevisiae deletion strains, locus YLR370C, strain arc18, hits give low values 1.01 | S. cerevisiae deletion strains, locus YLR371W, strain rom2, hits give low values 0.985 | S. cerevisiae deletion strains, locus YLR384C, strain iki3, hits give low values 1.01 | S. cerevisiae deletion strains, locus YLR418C, strain cdc73, hits give low values 0.954 | S. cerevisiae deletion strains, locus YML016C, strain PPZ1, hits give low values 0.995 | S. cerevisiae deletion strains, locus YML032C, strain rad52, hits give low values 0.99 | S. cerevisiae deletion strains, locus YML120C, strain ndi1, hits give low values 1.04 | S. cerevisiae deletion strains, locus YML124C, strain tub3, hits give low values 0.99 | S. cerevisiae deletion strains, locus YMR058W, strain fet3, hits give low values 1.02 | S. cerevisiae deletion strains, locus YMR078C, strain ctf18, hits give low values 0.978 | S. cerevisiae deletion strains, locus YMR125W, strain sto1, hits give low values 1.04 | S. cerevisiae deletion strains, locus YMR129W, hits give low values 1 | S. cerevisiae deletion strains, locus YMR205C, strain PFK2, hits give low values 1.05 | S. cerevisiae deletion strains, locus YMR223W, strain ubp8, hits give low values 0.962 | S. cerevisiae deletion strains, locus YMR231W, strain pep5, hits give low values 0.993 | S. cerevisiae deletion strains, locus YMR263W, strain SAP30, hits give low values 0.999 | S. cerevisiae deletion strains, locus YMR307W, strain GAS1, hits give low values 1.01 | S. cerevisiae deletion strains, locus YNL067W, strain RPL9B, hits give low values 1 | S. cerevisiae deletion strains, locus YNL071W, strain lat1, hits give low values 1.01 | S. cerevisiae deletion strains, locus YNL153C, strain GIM3, hits give low values 1.01 | S. cerevisiae deletion strains, locus YNL183C, strain NPR1, hits give low values 0.956 | S. cerevisiae deletion strains, locus YNL209W, strain ssb2, hits give low values 1 | S. cerevisiae deletion strains, locus YNL233W, strain BNI4, hits give low values 0.99 | S. cerevisiae deletion strains, locus YNL248C, strain rpa49, hits give low values 1.04 | S. cerevisiae deletion strains, locus YNL250W, strain rad50, hits give low values 0.967 | S. cerevisiae deletion strains, locus YNL271C, strain bni1, hits give low values 0.985 | S. cerevisiae deletion strains, locus YNL298W, strain CLA4, hits give low values 0.991 | S. cerevisiae deletion strains, locus YNL307C, strain MCK1, hits give low values 0.992 | S. cerevisiae deletion strains, locus YNL322C, strain KRE1 (second series), hits give low values 1.02 | S. cerevisiae deletion strains, locus YNL322C, strain KRE1, hits give low values 0.999 | S. cerevisiae deletion strains, locus YNR049C, strain mso1, hits give low values 0.999 | S. cerevisiae deletion strains, locus YNR052C, strain pop2, hits give low values 0.987 | S. cerevisiae deletion strains, locus YOL006C, strain TOP1, hits give low values 0.97 | S. cerevisiae deletion strains, locus YOL012C, strain htz1 1.28 | S. cerevisiae deletion strains, locus YOL147C, strain pex11, hits give low values 0.985 | S. cerevisiae deletion strains, locus YOR001W, strain rrp6, hits give low values 0.972 | S. cerevisiae deletion strains, locus YOR061W, strain CKA2, hits give low values 0.993 | S. cerevisiae deletion strains, locus YOR069W, strain VPS5, hits give low values 0.99 | S. cerevisiae deletion strains, locus YOR070C, strain gyp1, hits give low values 1.01 | S. cerevisiae deletion strains, locus YOR080W, strain dia2, hits give low values 0.996 | S. cerevisiae deletion strains, locus YOR083W, strain WHI5, hits give low values 1.06 | S. cerevisiae deletion strains, locus YOR106W, strain vam3, hits give low values 1.06 | S. cerevisiae deletion strains, locus YOR136W, strain idh2, hits give low values 0.992 | S. cerevisiae deletion strains, locus YOR144C, strain elg1, hits give low values 0.987 | S. cerevisiae deletion strains, locus YOR184W, strain ser1, hits give low values 1 | S. cerevisiae deletion strains, locus YOR231W, strain MKK1, hits give low values 1.01 | S. cerevisiae deletion strains, locus YOR265W, strain rbl2, hits give low values 1.02 | S. cerevisiae deletion strains, locus YOR270C, strain vph1, hits give low values 1.06 | S. cerevisiae deletion strains, locus YOR290C, strain snf2, hits give low values 1.02 | S. cerevisiae deletion strains, locus YOR316C, strain cot1, hits give low values 0.993 | S. cerevisiae deletion strains, locus YPL051W, strain arl3, hits give low values 1.03 | S. cerevisiae deletion strains, locus YPL055C, strain LGE1, hits give low values 1.01 | S. cerevisiae deletion strains, locus YPL078C, strain atp4, hits give low values 1.06 | S. cerevisiae deletion strains, locus YPL106C, strain sse1, hits give low values 1.03 | S. cerevisiae deletion strains, locus YPL240C, strain hsp82, hits give low values 1.01 | S. cerevisiae deletion strains, locus YPL241C, strain CIN2, hits give low values 0.998 | S. cerevisiae deletion strains, locus YPL256C, strain CLN2, hits give low values 1.01 | S. cerevisiae deletion strains, locus YPR119W, strain clb2, hits give low values 0.993 | S. cerevisiae deletion strains, locus YPR141C, strain kar3, hits give low values 0.976 | S. cerevisiae deletion strains, locus YPR163C, strain tif3, hits give low values 0.995 | S. cerevisiae deletion strains, locus YPR167C, strain met16, hits give low values 0.99 | S. cerevisiae deletion strains, strain wtn01, hits give low values 0.987 | S. cerevisiae strains, strain wild type, hits give low values 1.01
